MsrA inh – inhibits bovine methionine sulfoxide reductase A | inhibition, % at 15.5 µM | hit rate 0.75% among 360,000 | purified bovine MsrA, absorbance read-out | AID 651718; in the data active = inhibition above about 4.5%;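 note: 0% = vehicle wells with enzyme and 100% = reference inhibitor wells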
SMARCA2 activ – activators of SMARCA2 function; MG213 cells, MMTV-luciferase reporter, dexamethasone, overnight; activation, % at 9.1 µM; hit rate 1% among 370,000; in the data active = activation above about 7.8%;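 note: 0% = vehicle wells and 100% = reference activator wells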
MsrA act – activates bovine MsrA enzyme | activation, % at 10.6 µM | hit rate 0.3% among 360,000 | purified bovine MsrA, absorbance read-out | AID 602163; in the data active = activation above about 7.5%;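 note: 0% = vehicle and 100% = reference activator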
proKLK7 act – activators of human kallikrein-7 zymogen; P49862; purified proKLK7, EDANS-DABCYL substrate fluorescence; 100% is mature enzyme control, 0% vehicle; activation, % at 7 µM; hit rate 0.9% among 370,000; AID 652039;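 active = activation above the mean of all tested compounds plus 3 SD, computed per campaign excluding outliers beyond control limits, cut at about 13% in these data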
Target sequence (P49862 whole entry, looked up): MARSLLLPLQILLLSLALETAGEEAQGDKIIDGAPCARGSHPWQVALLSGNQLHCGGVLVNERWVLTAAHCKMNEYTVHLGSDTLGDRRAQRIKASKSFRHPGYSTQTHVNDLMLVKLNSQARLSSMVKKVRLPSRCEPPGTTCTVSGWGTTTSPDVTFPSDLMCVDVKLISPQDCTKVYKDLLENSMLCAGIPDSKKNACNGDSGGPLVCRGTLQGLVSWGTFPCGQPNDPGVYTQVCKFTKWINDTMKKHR
SMARCA2 conf – confirmation of SMARCA2 (BRM) function activators | hit rate 30% among 3,500 | MG213 cells, MMTV-luciferase with dexamethasone, luminescence, overnight; MG213 cells expressing E1A, Rb sequestered; DMSO wells 0%, reference activator 100% | AID 652260 | activation, % at 9.1 µM | shares compounds with SMARCA2 activ;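 active = activation above its plate's cutoff, the mean activation of tested wells plus 3 SD, cut at about 7.9% in these data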
GAL4-VP16 Luc – GAL4-VP16 reporter activation counter-screen. shares compounds with SMARCA2 activ. HEK293 GAL4-VP16 pG5luc reporter, luciferase luminescence; scaled: DMSO wells 0%, SAHA wells 100%. activation, % at 9.1 µM. hit rate 41% among 3,500. AID 686939;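 active = activation above the solvent-only control well mean plus 3 SD, averaged across control plates, cut at about 5.2% in these data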
Active calls of the source: *. Sampled rows, rich in hits. Any-hit rate of the full collection: about 2.8%.

How did COc1cccc(C=NNC(=O)CSc2nc3ccccc3[nH]2)c1O do in these assays?
SMARCA2 activ: -7; proKLK7 act: -2

How did CCOC(=O)c1c(NC(=O)COC(=O)c2ccccn2)sc(C(=O)N(C)C)c1C do in these assays?
MsrA inh: -1; SMARCA2 activ: -3; MsrA act: -2; proKLK7 act: 1

Results for Cc1cccc(/C=N/Nc2nncc3ccccc23)c1 ?
MsrA inh: 2; SMARCA2 activ: 12*; MsrA act: -2; proKLK7 act: 0; SMARCA2 conf: 14*; GAL4-VP16 Luc: 8.8*

Results for N/C(=N\OC(=O)c1ccccc1Cl)c1cccnc1 ?
MsrA inh: -1; SMARCA2 activ: 8.8*; MsrA act: 0; proKLK7 act: 0; SMARCA2 conf: 18*; GAL4-VP16 Luc: 7.8*

Results for COc1ccc(C(C)(NC(C)=O)c2nc(-c3ccncc3)cs2)cc1 (configuration not stated) ?
MsrA inh: 0; SMARCA2 activ: 0; MsrA act: -2; proKLK7 act: -1

Results for CCc1ccccc1-c1cc(C(C)=O)c2n(c1=O)CCC2 ?
SMARCA2 activ: -2; proKLK7 act: 0

How did COc1ccc(-c2ccc(SCC(=O)NC3CCCCC3)nn2)cc1 do in these assays?
MsrA inh: 0; SMARCA2 activ: 2; MsrA act: -1; proKLK7 act: 0

How did COc1ccccc1N1CCN(C(=O)c2cc3c(s2)-c2ccccc2OC3)CC1 do in these assays?
MsrA inh: 1; SMARCA2 activ: -2; MsrA act: -3; proKLK7 act: -5

How did CCOc1ccc(Cl)cc1/C=C1/C(=O)ON=C1C do in these assays?
MsrA inh: 0; SMARCA2 activ: 8.0*; MsrA act: -7; proKLK7 act: 0; SMARCA2 conf: 5; GAL4-VP16 Luc: 1

Results for CCOC(=O)c1csc(N)n1 ?
MsrA inh: -3; SMARCA2 activ: 0; MsrA act: -4; proKLK7 act: 0

How did COCCNC(=O)/C(C#N)=C/C=C/c1ccccc1[N+](=O)[O-] do in these assays?
MsrA inh: 4; SMARCA2 activ: 12*; MsrA act: -4; proKLK7 act: 0; SMARCA2 conf: 18*; GAL4-VP16 Luc: 0

How did Cc1ccc(N(C(=O)c2csnn2)C(C(=O)NC2CCCCC2)c2cccnc2)cc1 (configuration not stated) do in these assays?
MsrA inh: 0; SMARCA2 activ: 9.6*; MsrA act: 0; proKLK7 act: 0; SMARCA2 conf: -2; GAL4-VP16 Luc: 4

What do the screens show for `CC1(c2nc3ccccc3[nH]2)CCC2=Nc3ccccc3CN21` (configuration not stated)?
MsrA inh: 1; SMARCA2 activ: 0; MsrA act: -3; proKLK7 act: 0

Results for COC(=O)C1=C(C)N(Cc2ccccc2C(F)(F)F)C(=NCC2CC2)NC1CCc1ccccc1 (configuration not stated) ?
MsrA inh: -1; SMARCA2 activ: 0; proKLK7 act: 1

How did Cc1ccc(NC(=O)c2ncc(Cl)c(Cl)c2Cl)cc1C do in these assays?
MsrA inh: -1; SMARCA2 activ: 8.2*; MsrA act: -2; proKLK7 act: 0; SMARCA2 conf: 4; GAL4-VP16 Luc: 9.5*

Results for COCCCNC(=O)C[C@H]1C[C@H](C(=O)N2CCOCC2)[C@@]2(CCC3CCCC3)c3[nH]c4ccc(Cl)cc4c3CCN2C1=O ?
MsrA inh: 0; SMARCA2 activ: 10*; MsrA act: -1; proKLK7 act: 0; SMARCA2 conf: 2; GAL4-VP16 Luc: 1

How did Cc1ccc2[nH]c(=O)c3cc(C(=O)N(C)Cc4ccco4)sc3c2c1 do in these assays?
MsrA inh: 1; SMARCA2 activ: 8.4*; MsrA act: -1; proKLK7 act: -3; SMARCA2 conf: 13*; GAL4-VP16 Luc: -1

Results for COc1ccc(-c2noc(-c3ccc4c(c3)OCO4)n2)cc1 ?
MsrA inh: 0; SMARCA2 activ: 14*; MsrA act: -3; proKLK7 act: 0; SMARCA2 conf: 15*; GAL4-VP16 Luc: 9.3*

Results for CCCC[C@H](C(=O)N(C)c1cccc(OC)c1)[C@@H](O)c1ccc(C(C)=O)cc1 ?
SMARCA2 activ: -2; proKLK7 act: 0

How did CCC1CCCCN1C(=O)CSc1nnc(-c2cccs2)o1 (configuration not stated) do in these assays?
MsrA inh: 0; SMARCA2 activ: 8.0*; MsrA act: -3; proKLK7 act: 0; SMARCA2 conf: 12*; GAL4-VP16 Luc: 8.4*

Results for O=c1c(-c2cc3ccccc3[nH]2)nc2ccccc2n1C(CCc1ccccc1)c1nc2ccccc2[nH]1 (configuration not stated) ?
MsrA inh: 0; SMARCA2 activ: 1; proKLK7 act: -32

How did O=C(Cc1cc(=O)[nH][nH]1)N/N=C/c1ccccc1C(F)(F)F do in these assays?
SMARCA2 activ: 3; proKLK7 act: 0

What do the screens show for `O=C1CC(C(=O)N2CCc3ccccc32)CN1c1cccc(C(F)(F)F)c1` (configuration not stated)?
MsrA inh: -1; SMARCA2 activ: -2; MsrA act: 1; proKLK7 act: -1

Results for COC(=O)[C@]12C[C@H](CC(=O)N3CCC(c4ccccc4)CC3)C(=O)N(Cc3ccco3)C1=C[C@H](C1CCCC1)O[C@@H]2C ?
SMARCA2 activ: -4; proKLK7 act: 0

What do the screens show for `COc1ccc(/C=N/NC(=O)c2c(C)nc3ccc(Br)cn23)cc1OC`?
MsrA inh: 2; SMARCA2 activ: -2; MsrA act: -5; proKLK7 act: 1

Results for Cc1csc(=O)n1CC(=O)Nc1ccc(C(C)C)cc1 ?
MsrA inh: 0; SMARCA2 activ: 8.0*; MsrA act: -2; proKLK7 act: -1; SMARCA2 conf: -1; GAL4-VP16 Luc: 5.4*

Results for Cc1ccc(S(=O)(=O)N2CCOCC2)cc1C(=O)NCc1cccnc1 ?
MsrA inh: 0; SMARCA2 activ: 10*; MsrA act: -1; proKLK7 act: 0; SMARCA2 conf: 0; GAL4-VP16 Luc: 1

Results for O=C1c2ccccc2[C@@H]2C[C@@H](O)[C@H](Nc3cccc(Cl)n3)CCN12 ?
MsrA inh: 0; SMARCA2 activ: -4; MsrA act: 5; proKLK7 act: 0

What do the screens show for `C=CCn1c(-c2csc(-c3ccc(Cl)cc3)n2)n[nH]c1=S`?
MsrA inh: 0; SMARCA2 activ: -1; MsrA act: -1; proKLK7 act: 0

What do the screens show for `N/C(=N\OC(=O)c1cc(Cl)ccc1Cl)c1ccncc1`?
MsrA inh: -1; SMARCA2 activ: -2; MsrA act: -4; proKLK7 act: 0

Compound activity from PubChem BioAssay.
